High-throughput results deposited in PubChem BioAssay by The Scripps Research Institute Molecular Screening Center.
hcDAF12 agonist: H. contortus DAF-12 activation, primary screen; HEK293 hcDAF-12 lit1-tk-luc reporter, luminescence; 0% DMSO, 100% Δ7-dafachronic acid; activation, % at 6.8 µM; 1.4% of 370,000 active; AID 652067;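 active means activation above the mean of all tested compounds plus 3 SD, cut at about 5.5% in these data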;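 further: 100% = response to 3 µM Δ7-dafachronic acid high control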
hgDAF12 agonist: activates the H. glycines DAF-12 receptor ligand-binding domain; activation, % at 6.8 µM; AID 687014; HEK293 GAL4-hgDAF12 UAS-luciferase reporter, agonist luminescence; normalized to butyrate control; 1.8% of 370,000 active;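 active means activation above a cutoff set at the mean of all screened compounds plus 3 SD, cut at about 10% in these data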;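 further: 0% = DMSO wells and 100% = sodium butyrate wells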
ssDAF-12 act: activates DAF-12 receptor from parasite S. stercoralis; HEK293 ssDAF-12/GRIP1 lit1-tk-luc reporter, luminescence; % of 3 µM dafachronic acid response; activation, % at 6.8 µM; 1% of 370,000 active;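 active means activation above the mean over all tested compounds plus 3 SD, cut at about 0.9% in these data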;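 further: 0% = DMSO-only wells and 100% = 3 µM delta7-dafachronic acid wells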
DAX1 inh-1: inhibitors of DAX1 repression of SF-1 activated StAR promoter | HEK293T StAR-luciferase reporter, SF-1/DAX-1 repression relief | inhibition, % at 6.8 µM | 1.1% of 370,000 active | AID 652010;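 active means inhibition above the mean over all tested compounds plus 3 SD, cut at about 3.6% in these data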;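 further: 0% = DAX-1 cells with DMSO and 100% = cells lacking DAX-1 with DMSO; higher inhibition means more luminescence from relief of DAX-1 repression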
DAX1 inh-2: inhibitors of human orphan nuclear receptor DAX1 (NR0B1); inhibition, % at 6.75 µM; HEK293 Gal4-DAX1 luciferase reporter, luminescence; 0.99% of 340,000 active; P51843;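 active means inhibition above the mean over all tested compounds plus 3 SD, cut at about 4.2% in these data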;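 further: 0% = DAX1-transfected cells with DMSO and 100% = empty-vector control cells with DMSO; inhibition shows as a rise in luminescence from relieved DAX1 repression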
Target sequence (P51843 207-470 limits assumed): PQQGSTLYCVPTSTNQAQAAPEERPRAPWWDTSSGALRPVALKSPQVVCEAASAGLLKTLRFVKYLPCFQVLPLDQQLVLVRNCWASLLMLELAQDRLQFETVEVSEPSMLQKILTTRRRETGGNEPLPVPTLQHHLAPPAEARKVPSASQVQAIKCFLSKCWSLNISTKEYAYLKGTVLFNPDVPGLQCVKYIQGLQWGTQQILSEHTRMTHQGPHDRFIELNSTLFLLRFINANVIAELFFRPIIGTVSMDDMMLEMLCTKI
DAX1 inh confirm: NR0B1 (human) inhibition, confirmation | inhibition, % at 6.8 µM | shares compounds with DAX1 inh-1 | HEK293T StAR-promoter luciferase reporter, SF-1/DAX-1 repression | 87% of 2,400 active;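 active means inhibition above the average of every tested compound plus 3 SD, cut at about 3.8% in these data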;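 further: 0% = DAX-1 cells with DMSO and 100% = no DAX-1 control cells with DMSO; active compounds raise luminescence by relieving repression of the StAR reporter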
SF1 mutant ctr: nonselective inhibitor or artifact in SF-1 mutant DAX1 counter-screen; inhibition, % at 6.8 µM; 78% of 2,400 active; HEK293 StAR-luciferase, SF-1 AF2 mutant, luminescence; shares compounds with DAX1 inh-1; AID 652136;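 active means inhibition above the mean of all tested compounds plus 3 SD, cut at about 3% in these data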;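 further: 0% = DAX-1 transfected cells with DMSO and 100% = cells without DAX-1 with DMSO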
An asterisk follows results filed as active; . = not tested or not shown. In the library only some 4.1% were active in any assay of this set; here they are far more common.

SMILES	hcDAF12 agonist	hgDAF12 agonist	ssDAF-12 act	DAX1 inh-1	DAX1 inh-2	DAX1 inh confirm	SF1 mutant ctr
N#Cc1cc2c(nc1SCC(N)=O)CCCCC2	3	5	0	4.8*	1	7.3*	4.5*
Cc1c(C(=O)OCC(=O)NCc2ccco2)oc2ccccc12	-2	2	-1	4.5*	1	1	1
COc1ccc(C(=O)NCc2ccc(-c3nc4ccccc4s3)cc2)cc1OC	-1	5	0	0	0	.	.
Cc1cc(C)c(NC(=O)CSc2nnc(CN3CCOCC3)n2C)c(C)c1	-1	-1	-1	0	0	.	.
CCCn1c(CNc2ccc(Br)cc2)nc2ccccc21	-2	2	-1	-1	-1	.	.
Cc1ccc(S(=O)(=O)N(C)CC(=O)Nc2cc(C)ccn2)cc1	5	10*	0	4.6*	3	6.8*	5.2*
c1ccc(CNc2ccc3ccccc3n2)nc1	8.0*	15*	1.0*	7.9*	0	12*	8.2*
COc1cc2c(O)c3c(c(-c4ccc5c(c4)OCO5)c2cc1OC)C(=O)OC3	-2	-6	-2	6.6*	-1	15*	-5
COC(=O)[C@]12C[C@H](CC(=O)N3CCN(C(=O)C4CC4)CC3)C(=O)N(Cc3ccco3)C1=C[C@H](COCc1ccccc1)O[C@@H]2C	-2	2	-1	0	.	.	.
COc1cccc2cc(-c3ccccc3)oc12	-2	0	-1	0	.	.	.
COc1ccc(S(=O)(=O)n2ccc(-c3cnc(-c4ccccc4)s3)n2)cc1	-2	3	-1	0	1	.	.
O=C(NCc1ccco1)c1ccc(C(F)(F)F)cc1	0	2	-1	0	.	.	.
C/C(Cn1cnc([N+](=O)[O-])n1)=N\NC(=O)c1ccccc1O	1	8	-1	1	1	.	.
O=C(Nc1ccccc1Cl)NC1CCCCCCC1	1	6	-1	5.2*	2	3.8*	2
Cc1cccc(NC(=O)c2cc(-c3cc(C)c(C)cc3O)n[nH]2)c1	3	7	0	2	2	.	.
O=C(N=C1N=C2C=CC=CN2Cc2ccccc21)c1ccc(S(=O)(=O)N2CCCC2)cc1	3	8	-2	1	2	.	.
CCN(CC)c1ccc(C2NC(=O)c3ccccc3N2)cc1 (configuration not stated)	7.9*	9	1.1*	7.4*	-2	3	0
Cc1ccc(NC(=S)NC(=O)C2CCCC2)cc1C	3	11*	0	4.6*	1	5.3*	4.8*
Cn1cc(CNC(=O)c2ccc3nc(Cc4ccccc4F)oc3c2)cn1	3	4	0	1	1	.	.
Cc1ccccc1Cn1nnc(C(=O)Nc2ccc3c(c2)OCCO3)c1N	1	10	0	6.2*	4	8.7*	7.4*
COc1cc2ccccc2cc1C(=O)Nc1cc(C)ccn1	6.4*	12*	0	5.3*	0	4.2*	2
CCOc1cccc(C2C(C(=O)c3ccc(C)o3)=C(O)C(=O)N2c2nnc(C)s2)c1 (configuration not stated)	1	2	-1	6.5*	0	6.0*	3.8*
O=C(NNC(=S)Nc1ccccc1)c1cccnc1	0	3	-1	5.1*	0	3.6*	5.6*
C[C@@H]1CN([C@@H](C)CO)C(=O)CCCn2cc(nn2)CO[C@H]1CN(C)C(=O)C1CCCCC1	0	-1	-1	0	.	.	.
Nc1nc2c(C(=O)N3CCCC3)nnn2c2ccccc12	3	11*	-1	4.7*	.	9.2*	4.8*
SMILES	hcDAF12 agonist	hgDAF12 agonist	ssDAF-12 act	DAX1 inh-1	DAX1 inh-2	DAX1 inh confirm	SF1 mutant ctr
COC(=O)C1CN(Cc2cn(Cc3ccccc3)nn2)CCS(=O)(=O)N1Cc1ccc(OC)cc1 (configuration not stated)	-3	6	-1	-1	.	.	.
Cc1ccc(OCC(=O)Nc2ccc(Cl)cc2)c([N+](=O)[O-])n1	1	11*	0	6.2*	3	10*	7.5*
c1csc(-c2nc3c4ccccc4c4ccccc4c3[nH]2)c1	0	2	0	-1	-1	.	.
CCN(CC)CCCn1c2c(c(SCC(=O)Nc3ccc(F)c(F)c3)nc1=O)CCC2	1	-1	-1	4.7*	-1	2	2
C[C@H]1[C@@H](OC(=O)NCc2ccc(C(F)(F)F)cc2)CC[C@@]23CCCN2C(=O)CCC[C@@H]13	-1	-4	-2	.	.	.	.
CCOCC(=O)Nc1c(C(=O)Nc2ccc3c(c2)OCCO3)oc2ccccc12	1	10	0	7.0*	0	6.3*	3.1*
COc1ccc(F)cc1-c1cc(C(=O)NCc2cccc(Cl)c2)[nH]n1	-2	-2	-2	-1	.	.	.
CCOC(=O)[C@@H]1CSCCS(=O)(=O)N1C(=O)[C@H](Cc1ccccc1)NC(=O)OC(C)(C)C	0	-2	0	-1	.	.	.
COc1ccc(NC(=O)c2ccccc2NC(=O)C2CC=CCC2C(=O)O)cc1 (configuration not stated)	3	12*	0	5.6*	2	4.0*	3.4*
CC(C)c1ccc(NC(=O)c2ccc3snnc3c2)cc1	5	12*	0	5.0*	1	3	1
COc1ccc2oc(C(=O)Nc3nnc(C)s3)c(C)c2c1	3	11*	0	10*	-1	16*	5.9*
CCCCCCCCNC(=O)C1CSCCS(=O)(=O)N1Cc1ccccc1 (configuration not stated)	0	1	-1	-1	.	.	.
O=C(OCC(=O)N1CCN(c2ccccc2)CC1)c1ccccc1OC(F)F	-1	0	-1	5.0*	0	-2	-1
O=C(NNC(=O)c1ccccc1O)c1cc2ccccc2o1	5	5	1.1*	5.6*	2	3.8*	4.0*
O=C(NCCC(F)(F)F)C1Cc2c(-c3ccccc3Oc3ccccc3)ccnc2O1 (configuration not stated)	0	-2	-2	1	.	.	.
COC(=O)C1=C(C)N(C)C(=NCc2ccc(OC)cc2)NC1c1ccccc1C(F)(F)F (configuration not stated)	-2	0	-1	0	.	.	.
Cc1ccc(C)c(CN2CCC(CNC(=O)Nc3ccc(Br)cc3F)CC2)c1	-1	3	-1	0	0	.	.
O=C(Nc1ccc(Br)cc1)N1CCc2ccccc2C1	1	5	0	5.3*	1	5.5*	3.0*
O=C(c1ccc2oc(CCCc3ccccc3)nc2c1)N1CCCC1	5.8*	11*	1.0*	9.0*	1	9.5*	6.9*
